In the supplement of paper PMC12645437, “Orthogonal IMiD-Degron Pairs Induce Selective Protein Degradation in Cells” (ACS Chemical Biology, 2025):
In all, about 8,300 sequences were measured (“log2 fold change of degron read counts, EGFP-low vs EGFP+ sorted cells (limma voom), compound-induced degradation”: median about -1.1, highest 2% from about 3.2 on). This is one part of a sample in which the highest values are shown more often than they occur.

T1: CRBN, Q96SW2
T1 chain: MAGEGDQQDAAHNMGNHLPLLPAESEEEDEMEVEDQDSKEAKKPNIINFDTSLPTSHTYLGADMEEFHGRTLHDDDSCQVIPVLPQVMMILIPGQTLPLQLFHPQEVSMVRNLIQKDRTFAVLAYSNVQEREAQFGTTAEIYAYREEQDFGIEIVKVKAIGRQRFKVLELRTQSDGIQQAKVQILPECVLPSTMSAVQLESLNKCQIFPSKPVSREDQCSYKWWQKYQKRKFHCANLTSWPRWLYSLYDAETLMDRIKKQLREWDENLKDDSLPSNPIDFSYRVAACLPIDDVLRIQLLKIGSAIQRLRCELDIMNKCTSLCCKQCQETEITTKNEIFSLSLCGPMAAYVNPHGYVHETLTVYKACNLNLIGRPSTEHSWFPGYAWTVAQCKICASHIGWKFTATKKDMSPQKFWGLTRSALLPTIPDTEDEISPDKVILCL

B1: 46L_47R_49E_50I_52G_53F_54F_55C_67L_, Q9UKT9 (peptide)
chain: LRCEICGFFCTQKGNLLRHIKL
B2: 46F_47S_49N_50Q_52G_53H_54K_55F_67L_, Q9UKT9 (peptide)
chain: FSCNQCGHKFTQKGNLLRHIKL
B3: 46F_47A_49E_50Q_52G_53A_54Y_55F_67L_, Q9UKT9 (peptide)
chain: FACEQCGAYFTQKGNLLRHIKL
B4: 46F_47C_49N_50Q_52G_53H_54D_55F_67L_, Q9UKT9 (peptide)
chain: FCCNQCGHDFTQKGNLLRHIKL
B5: 46F_47D_49N_50Q_52G_53R_54C_55F_67L_, Q9UKT9 (peptide)
chain: FDCNQCGRCFTQKGNLLRHIKL
B6: 46F_47G_49P_50V_52G_53A_54A_55F_67L_, Q9UKT9 (peptide)
chain: FGCPVCGAAFTQKGNLLRHIKL
B7: 46F_47C_49P_50V_52G_53A_54A_55F_67L_, Q9UKT9 (peptide)
chain: FCCPVCGAAFTQKGNLLRHIKL
B8: 46F_47V_49P_50Q_52G_53A_54A_55F_67L_, Q9UKT9 (peptide)
chain: FVCPQCGAAFTQKGNLLRHIKL
B9: 46F_47W_49P_50V_52G_53A_54A_55F_67L_, Q9UKT9 (peptide)
chain: FWCPVCGAAFTQKGNLLRHIKL
B10: 46F_47E_49P_50V_52G_53A_54A_55F_67L_, Q9UKT9 (peptide)
chain: FECPVCGAAFTQKGNLLRHIKL
B11: 46F_47Y_49P_50Q_52G_53A_54A_55F_67L_, Q9UKT9 (peptide)
chain: FYCPQCGAAFTQKGNLLRHIKL
B12: 46F_47Q_49P_50Q_52G_53A_54A_55F_67L_, Q9UKT9 (peptide)
chain: FQCPQCGAAFTQKGNLLRHIKL
B13: 46F_47Q_49P_50V_52G_53A_54A_55F_67L_, Q9UKT9 (peptide)
chain: FQCPVCGAAFTQKGNLLRHIKL
B14: 46F_47I_49P_50V_52G_53A_54A_55F_67L_, Q9UKT9 (peptide)
chain: FICPVCGAAFTQKGNLLRHIKL
B15: 46F_47M_49P_50V_52G_53A_54A_55F_67L_, Q9UKT9 (peptide)
chain: FMCPVCGAAFTQKGNLLRHIKL
B16: 46F_47H_49P_50V_52G_53A_54A_55F_67L_, Q9UKT9 (peptide)
chain: FHCPVCGAAFTQKGNLLRHIKL
B17: 46F_47V_49P_50V_52G_53A_54A_55F_67L_, Q9UKT9 (peptide)
chain: FVCPVCGAAFTQKGNLLRHIKL

Target: T1, CRBN, Q96SW2
Assay: log2 fold change of degron read counts, EGFP-low vs EGFP+ sorted cells (limma voom), compound-induced degradation; higher = more compound-induced degradation of the degron-EGFP fusion; degrons are variants of IKZF1/3 zinc finger 2; compound dose not given here
Conditions: Jurkat, 18 h
Method: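 Pooled library of 8380 IKZF3 ZF2 degron mutants (positions 146-167 varied within the IKZF3 130-189 degron; only the varied core is printed, flanks not printed) fused to EGFP with IRES-mCherry, lentivirally expressed in Jurkat cells. mCherry+ cells were treated with one IMiD compound for 18 h (dose not stated) and FACS-sorted into EGFP-low and EGFP+ populations. Degron sequences were counted by NGS, and log2FC (EGFP-low vs EGFP+) was estimated by limma voom over 3 biological replicates.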

[1] = compound: compound 19 (5-tert-butyl-thalidomide)
[2] = compound: compound 22 (5-morpholino-thalidomide)
[3] = compound: compound 33 (diphenyl IMiD analogue)
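Also: pooled lentiviral library of zinc finger degron-EGFP fusions in mCherry-positive Jurkat cells, FACS-sorted after compound exposure, with degron abundance counted by next-generation sequencing.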

Row | Sequence | log2 fold change of degron read counts [1] | log2 fold change of degron read counts [2] | log2 fold change of degron read counts [3] | log2 fold change of degron read counts (compound: thalidomide)
1 | B1 | -0.285 | -0.446 | 0.954 | 1.12
2 | B2 | -2.24 | -2.55 | -2.41 | -2.6
3 | B3 | -0.764 | -2.44 | -1.5 | -1.62
4 | B4 | -2.95 | -3.42 | -3.04 | -2.8
5 | B5 | -2.4 | -2.73 | -2.2 | -1.93
6 | B6 | 3.32 | 2.34 | 2.97 | 1.29
7 | B7 | 3.16 | 2.58 | 2.48 | 2.16
8 | B8 | -1.44 | 1.34 | 1.04 | 1.46
9 | B9 | 3.13 | 3.69 | 2.44 | 1.11
10 | B10 | 2.1 | -0.445 | 2.32 | 3
11 | B11 | 1.03 | 1.46 | 1.86 | -0.429
12 | B12 | -0.422 | 1.04 | 0.683 | 3.27
13 | B13 | 2.54 | 3.1 | 2.52 | 3.69
14 | B14 | -0.386 | 2.86 | 2.22 | 2.77
15 | B15 | 1.72 | 2.21 | 3.08 | 2.11
16 | B16 | 2.96 | 2.4 | 2.16 | 0.942
17 | B17 | 0.708 | 3.2 | 2.37 | 3.08
